Reference: PubChem BioAssay (NCI)
“And” between values parts separate entries of the source, which are not always exact repeats. Identical values can stand only once. Compounds without any hit were thinned out: in the full panel of roughly 79,000, 15% have a hit. Where a structure was tested more than once in an assay, its records may differ in their call. The source made the active and inactive calls. Cut-off read from the data, not from the text of the source: active = growth inhibition above about 70%; inactive = the rest.

Experiments:
[1] = NCI Yeast Anticancer Drug Screen. Data for the mec2-1 strain (AID 157); details: S. cerevisiae mec2-1 strain, stronger effect = higher value
Method in brief: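 Readout is yeast growth inhibition, normalised to vehicle-treated controls, in the mec2-1 strain exposed to compound.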

[2] = NCI Yeast Anticancer Drug Screen. Data for the rad14 strain (AID 159);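 note: 0% = growth of vehicle-treated control cultures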; details: S. cerevisiae rad14 strain growth inhibition, stronger effect = higher value
Method in brief: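 Yeast cells carrying a defined DNA-repair defect were exposed to compounds, and growth inhibition was calculated relative to vehicle-treated control cultures.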

[3] = NCI Yeast Anticancer Drug Screen. Data for the sgs1 mgt1 strain (AID 161);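 note: 0% = growth of cultures given vehicle only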; details: S. cerevisiae sgs1 mgt1 strain, stronger effect = higher value
Method in brief: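 Yeast cells carrying a defined DNA-repair defect were exposed to test compounds. Growth inhibition was measured relative to vehicle-treated controls.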

[4] = NCI Yeast Anticancer Drug Screen. Data for the cln2 rad14 strain (AID 165);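 note: 0% = growth equal to vehicle treated cultures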; details: S. cerevisiae cln2 rad14 strain, stronger effect = higher value
Method in brief: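 Relative to vehicle controls, growth inhibition of compound-treated cln2 rad14 yeast was recorded.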

[5] = NCI Yeast Anticancer Drug Screen. Data for the bub3 strain (AID 167); details: S. cerevisiae bub3 mutant strain, stronger effect = higher value
Method in brief: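 Compounds were applied to a genetically altered yeast strain carrying a cell-cycle control defect. Growth inhibition was scored against vehicle-treated controls.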

[6] = NCI Yeast Anticancer Drug Screen. Data for the wt2 strain (AID 169);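 note: 0% = growth of vehicle-treated yeast cultures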; details: S. cerevisiae wt2 strain growth inhibition, stronger effect = higher value
Method in brief: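 Values express reduction in yeast growth under compound treatment, referenced to vehicle-treated cells.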

[7] = NCI Yeast Anticancer Drug Screen. Data for the mlh1 strain (AID 171);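 note: 0% = growth of vehicle-treated control cultures of the same strain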; details: S. cerevisiae mlh1 strain growth inhibition, stronger effect = higher value
Method in brief: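 Steps: expose the defined-mutant yeast strain to compound; expose a parallel culture to vehicle; measure growth; express compound effect as inhibition relative to the vehicle culture.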

[8] = NCI Yeast Anticancer Drug Screen. Data for the sgs1 strain (AID 173);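 note: 0% = growth of vehicle-only control cultures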; details: S. cerevisiae sgs1 mutant, stronger effect = higher value
Method in brief: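 Treat defined-mutant yeast with compound; measure growth; calculate inhibition relative to vehicle-treated cells.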

[9] = NCI Yeast Anticancer Drug Screen. Data for the mlh1 rad18 strain (AID 175); details: S. cerevisiae mlh1 rad18 strain growth inhibition, stronger effect = higher value
Method in brief: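 Test agents were incubated with a yeast strain of defined genotype (DNA damage repair defect). Inhibition of growth was derived by comparison with vehicle-exposed cultures.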

[10] = NCI Yeast Anticancer Drug Screen. Data for the rad18 strain (AID 177); details: S. cerevisiae rad18 mutant growth inhibition, stronger effect = higher value
Method in brief: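 A genetically defined yeast mutant impaired in DNA damage repair was treated with test compounds, then its growth was measured against cultures receiving vehicle alone.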

[11] = NCI Yeast Anticancer Drug Screen. Data for the rad52 strain (AID 147);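 note: 0% = growth of vehicle-treated control cultures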; details: S. cerevisiae rad52 mutant growth inhibition, stronger effect = higher value
Method in brief: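 Screen used a yeast mutant impaired in DNA repair. After compound exposure, growth was measured. Values reflect inhibition compared with vehicle-treated cells.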

[12] = NCI Yeast Anticancer Drug Screen. Data for the wt1 strain (AID 149);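 note: 0% = growth of vehicle-treated wt1 cultures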; details: S. cerevisiae wt1 strain (SPY 50644) growth inhibition, stronger effect = higher value
Method in brief: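 Yeast wt1 strain exposed to compounds; growth inhibition measured relative to vehicle-treated controls.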

[13] = NCI Yeast Anticancer Drug Screen. Data for the rad50EPP+ strain (AID 151);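 note: 0% = growth of vehicle-treated control cultures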; details: S. cerevisiae rad50 mutant strain, stronger effect = higher value
Method in brief: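 Exposing the rad50EPP+ strain to each compound, growth was compared with vehicle-only cultures to give inhibition.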

[14] = NCI Yeast Anticancer Drug Screen. Data for the mgt1 strain (AID 153); details: S. cerevisiae mgt1 mutant growth inhibition, stronger effect = higher value
Method in brief: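 Genetically defined yeast (mgt1) treated with compound; inhibition of growth expressed against vehicle-treated controls.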

[15] = NCI Yeast Anticancer Drug Screen. Data for the rad50 strain (AID 155);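 note: 0% = growth of vehicle-only cultures of the same strain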; details: S. cerevisiae rad50 strain growth inhibition, stronger effect = higher value
Method in brief: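 Yeast carrying a defined DNA repair defect were exposed to test compounds, and growth was compared with vehicle-treated controls to give percent inhibition.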

[16] = NCI Yeast Anticancer Drug Screen. Data for the CLN2oe strain (AID 163);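 note: 0% = growth of vehicle-only control cultures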; details: S. cerevisiae CLN2oe strain, stronger effect = higher value
Method in brief: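 Values reflect how much compound exposure reduced yeast growth, referenced to vehicle-exposed cells. Assay organism is a strain with a defined genetic change affecting cell-cycle control.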

[17] = at 5.0 µM (retest, dose inferred, filed as 0.5)
[18] = at 50.0 µM (retest, dose inferred, filed as 5.0)

Measured: growth inhibition

O=C(O)C1C2c3ccccc3C(c3ccccc32)C1C(=O)O (centres undefined)
inactive: [1]; [17] -7% | [1]; at 11.0 µM -3% | [1]; at 33.0 µM -2% | [1]; [18] -1% | [1]; at 100.0 µM -1% | [2]; at 1.2 µM -2% | [2]; at 3.7 µM 1% | [2]; at 11.0 µM 0% | [2]; at 33.0 µM -2% | [2]; at 100.0 µM 2% | [3]; [17] -5% | [3]; [18] 16% | [3]; at 50.0 µM 52.7% and -33% | [4]; [17] 3% | [4]; [18] 10% | [4]; at 50.0 µM 25% and 11.1% | [5]; at 1.2 µM -4% | [5]; at 3.7 µM -3% | [5]; [17] 2% | [5]; at 11.0 µM -5% | [5]; at 33.0 µM -2% | [5]; [18] 17% | [5]; at 100.0 µM -2% | [6]; at 1.2 µM 0% | [6]; at 3.7 µM -10% | [6]; at 11.0 µM 5% | [6]; at 33.0 µM -1% | [6]; at 100.0 µM -16% | [7]; at 1.2 µM -4% | [7]; at 3.7 µM -4% | [7]; at 11.0 µM -1% | [7]; at 33.0 µM -4% | [7]; at 100.0 µM 1% | [8]; at 1.2 µM -12% | [8]; at 3.7 µM -22% | [8]; at 11.0 µM -3% | [8]; at 33.0 µM 5% | [8]; at 100.0 µM 12% | [9]; [17] 3% | [9]; [18] 69% | [9]; at 50.0 µM 37.1% and -42.5% | [10]; at 1.2 µM -4% | [10]; at 3.7 µM -2% | [10]; at 11.0 µM -1% | [10]; at 33.0 µM -2% | [10]; at 100.0 µM 6%
86.6% (active) and -20.4% (inactive): [1]; at 50.0 µM
71.2% (active) and -29.5% (inactive): [5]; at 50.0 µM

CCC(=O)OC1CCn2c1nc1c2C(=O)C(C)=C(N2CC2)C1=O (centres undefined)
inactive: [11]; at 1.2 µM -5% | [11]; at 3.7 µM 26% | [11]; at 11.0 µM 17% | [11]; at 33.0 µM 41% | [12]; at 1.2 µM 4% | [12]; at 3.7 µM -7% | [12]; at 11.0 µM -11% | [12]; at 33.0 µM -8% | [12]; at 100.0 µM 2% | [13]; at 1.2 µM 12% | [13]; at 3.7 µM 1% | [13]; at 11.0 µM -9% | [13]; at 33.0 µM 7% | [13]; at 100.0 µM 25% | [14]; at 1.2 µM 7% | [14]; at 3.7 µM -7% | [14]; at 11.0 µM -1% | [14]; at 33.0 µM 6% | [14]; at 100.0 µM 16% | [15]; at 1.2 µM 18% | [15]; at 3.7 µM -3% | [15]; [17] 48% | [15]; at 11.0 µM 18% | [15]; at 33.0 µM 34% | [15]; at 50.0 µM 55.8% | [1]; at 1.2 µM -7% | [1]; at 3.7 µM -2% | [1]; [17] 38% | [1]; at 11.0 µM 6% | [1]; at 33.0 µM 20% | [1]; [18] 64% | [1]; at 100.0 µM 64% | [2]; at 1.2 µM 8% | [2]; at 3.7 µM 7% | [2]; at 11.0 µM 14% | [2]; at 33.0 µM 38% | [3]; [17] 20% | [3]; [18] 66% | [16]; at 1.2 µM -41% | [16]; at 3.7 µM -44% | [16]; at 11.0 µM -43% | [16]; at 33.0 µM -39% | [16]; at 100.0 µM -19% | [4]; [17] 14% | [4]; [18] 54% | [4]; at 50.0 µM 57.6% | [5]; at 1.2 µM 9% | [5]; at 3.7 µM -3% | [5]; [17] -24% | [5]; at 11.0 µM -9% | [5]; at 33.0 µM -14% | [5]; [18] -11% | [5]; at 50.0 µM -7.05% | [5]; at 100.0 µM 13% | [6]; at 1.2 µM -30% | [6]; at 3.7 µM -35% | [6]; at 11.0 µM -29% | [6]; at 33.0 µM -19% | [6]; at 100.0 µM 16% | [7]; at 1.2 µM 5% | [7]; at 3.7 µM 24% | [7]; at 11.0 µM -11% | [7]; at 33.0 µM -10% | [7]; at 100.0 µM 24% | [8]; at 1.2 µM 14% | [8]; at 3.7 µM 30% | [8]; at 11.0 µM 37% | [8]; at 33.0 µM 55% | [9]; [17] 45% | [9]; at 50.0 µM 69% | [10]; at 1.2 µM 60%
active: [11]; at 100.0 µM 82% | [15]; [18] 87% | [15]; at 100.0 µM 78% | [1]; at 50.0 µM 70.4% | [2]; at 100.0 µM 79% | [3]; at 50.0 µM 71.4% | [8]; at 100.0 µM 80% | [9]; [18] 73% | [10]; at 3.7 µM 75% | [10]; at 11.0 µM 87% | [10]; at 33.0 µM 90% | [10]; at 100.0 µM 91%

O=C(O)CCCOc1cc(Cl)c(Cl)cc1Cl
active: [11]; at 100.0 µM 75% | [12]; at 100.0 µM 71% | [13]; at 100.0 µM 70% | [14]; at 100.0 µM 80% | [15]; [18] 98% | [15]; at 50.0 µM 82% | [15]; at 100.0 µM 78% | [1]; [18] 98% | [1]; at 50.0 µM 74.8% | [1]; at 100.0 µM 90% | [2]; at 100.0 µM 81% | [3]; at 50.0 µM 77.2% | [4]; at 50.0 µM 75.5% | [5]; at 50.0 µM 83.4% | [5]; at 100.0 µM 78% | [6]; at 100.0 µM 80% | [7]; at 100.0 µM 80% | [8]; at 100.0 µM 76% | [9]; [18] 99% | [9]; at 50.0 µM 78.7% | [10]; at 100.0 µM 77%
inactive: [11]; at 1.2 µM -13% | [11]; at 3.7 µM -4% | [11]; at 11.0 µM 1% | [11]; at 33.0 µM 45% | [12]; at 1.2 µM -1% | [12]; at 3.7 µM -9% | [12]; at 11.0 µM 2% | [12]; at 33.0 µM 22% | [13]; at 1.2 µM -10% | [13]; at 3.7 µM -6% | [13]; at 11.0 µM 13% | [13]; at 33.0 µM 43% | [14]; at 1.2 µM -17% | [14]; at 3.7 µM -32% | [14]; at 11.0 µM -13% | [14]; at 33.0 µM 35% | [15]; at 1.2 µM -10% | [15]; at 3.7 µM -17% | [15]; [17] 40% | [15]; at 11.0 µM -5% | [15]; at 33.0 µM 42% | [1]; at 1.2 µM -24% | [1]; at 3.7 µM -13% | [1]; [17] 52% | [1]; at 11.0 µM 4% | [1]; at 33.0 µM 34% | [2]; at 1.2 µM -13% | [2]; at 3.7 µM -4% | [2]; at 11.0 µM -4% | [2]; at 33.0 µM 17% | [3]; [17] -17% | [3]; [18] 18% | [16]; at 1.2 µM 0% | [16]; at 3.7 µM -15% | [16]; at 11.0 µM -11% | [16]; at 33.0 µM 4% | [16]; at 100.0 µM 60% | [4]; [17] 10% | [4]; [18] 47% | [5]; at 1.2 µM -6% | [5]; at 3.7 µM -3% | [5]; [17] 28% | [5]; at 11.0 µM -2% | [5]; at 33.0 µM 43% | [5]; [18] 52% | [6]; at 1.2 µM -6% | [6]; at 3.7 µM -11% | [6]; at 11.0 µM -4% | [6]; at 33.0 µM 30% | [7]; at 1.2 µM -20% | [7]; at 3.7 µM -27% | [7]; at 11.0 µM 2% | [7]; at 33.0 µM 40% | [8]; at 1.2 µM -13% | [8]; at 3.7 µM -18% | [8]; at 11.0 µM 2% | [8]; at 33.0 µM 43% | [9]; [17] 42% | [10]; at 1.2 µM -33% | [10]; at 3.7 µM -21% | [10]; at 11.0 µM -7% | [10]; at 33.0 µM 41%
